# Test results: PubChem BioAssay
# Active and inactive are the calls of the source.
# Key:
# [1] = optical density shifts of acrAB sulA E. coli – strain DRC41, OD650, 48 h, E. coli filamentation inducer project, primary screen (AID 1152); settings: higher = more signal, called active from +8 up or from −8 down;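 note: E. coli MC1000 strain DRC41 lacking acrAB efflux pump and sulA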
# [2] = probe aLefty1 binding on compound microarray – biochemical, small-molecule microarray, 635/667 nm fluorescence, primary screen (AID 1153); settings: higher = more signal;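 note: score merges spot fluorescence with signal-to-noise ratio from the scanned slide images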
# [3] = plasmodial surface anion channel blockers, osmotic lysis – cell-based, P. falciparum Indochina, OD700, 1 h, primary screen (AID 1154); settings: P. falciparum Indochina infected RBC osmotic lysis, higher = more signal, called active from +8 up or from −8 down
# [4] = plasmodial surface anion channel blockers, osmotic lysis – cell-based, P. falciparum Indochina, OD700, 2 h, primary screen (AID 1155);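 note: lysis reports solute entry through the parasite surface anion channel PSAC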; settings: P. falciparum Indochina infected erythrocytes, higher = more signal, called active from +8 up or from −8 down
# [5] = changes in parasitized red cell lysis, either direction – P. falciparum Indochina, OD700, 3 h, PSAC antagonist project, primary screen (AID 1156); settings: P. falciparum-infected erythrocytes, osmotic lysis, higher = more signal, called active from +8 up or from −8 down
# [6] = plasmodial surface anion channel blockers, osmotic lysis – cell-based, P. falciparum Indochina, OD700, 18 h, primary screen (AID 1157); settings: P. falciparum Indochina infected erythrocytes, osmotic lysis OD700, 18 h; higher = more signal, called active from +8 up or from −8 down
# [7] = S6 kinase pathway phospho-S6 level changes – cell-based, A549, cytoblot, luminescence, serum-stimulated, primary screen (AID 1158); settings: 5 h, higher = more signal;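 note: serum-stimulated A549 lung adenocarcinoma cells; signal is phosphorylated S6 detected by cytoblot immunostaining with HRP secondary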
# [8] = target: NADPH oxidase 2 (Homo sapiens) (UniProt P04839); assay: compounds shifting NOX2 Amplex Red fluorescence – cell-based, HEK293-NOX2, PMA-stimulated, NOX inhibitor project, primary screen (AID 1159); settings: 45 min, higher = more signal, called active from +8 up or from −8 down; note: test concentration not given here
# Sequence of NADPH oxidase 2 (Homo sapiens) (P04839 whole entry, looked up): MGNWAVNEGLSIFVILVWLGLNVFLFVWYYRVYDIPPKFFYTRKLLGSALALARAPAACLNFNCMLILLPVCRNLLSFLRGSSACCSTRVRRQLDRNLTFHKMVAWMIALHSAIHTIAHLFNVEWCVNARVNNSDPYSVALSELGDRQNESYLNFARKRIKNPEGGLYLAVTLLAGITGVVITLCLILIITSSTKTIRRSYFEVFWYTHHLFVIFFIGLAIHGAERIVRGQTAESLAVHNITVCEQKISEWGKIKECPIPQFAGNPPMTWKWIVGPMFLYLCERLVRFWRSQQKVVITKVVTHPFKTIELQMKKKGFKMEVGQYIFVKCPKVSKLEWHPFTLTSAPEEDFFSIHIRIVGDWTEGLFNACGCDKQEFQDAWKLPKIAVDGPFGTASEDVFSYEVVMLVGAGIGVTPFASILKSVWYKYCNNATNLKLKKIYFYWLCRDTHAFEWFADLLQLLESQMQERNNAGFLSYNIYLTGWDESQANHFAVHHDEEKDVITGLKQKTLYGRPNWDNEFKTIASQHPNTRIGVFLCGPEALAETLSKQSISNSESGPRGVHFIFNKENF
# [9] = target: NADPH oxidase 4 (Homo sapiens) (UniProt Q9NPH5); assay: compounds shifting NOX4 Amplex Red fluorescence – cell-based, HEK293-NOX4, tetracycline-induced, NOX inhibitor project, primary screen (AID 1160); settings: HEK293-NOX4, Amplex Red H2O2 fluorescence, 45 min; higher = more signal, called active from +8 up or from −8 down
# Sequence of NADPH oxidase 4 (Homo sapiens) (Q9NPH5 whole entry, looked up): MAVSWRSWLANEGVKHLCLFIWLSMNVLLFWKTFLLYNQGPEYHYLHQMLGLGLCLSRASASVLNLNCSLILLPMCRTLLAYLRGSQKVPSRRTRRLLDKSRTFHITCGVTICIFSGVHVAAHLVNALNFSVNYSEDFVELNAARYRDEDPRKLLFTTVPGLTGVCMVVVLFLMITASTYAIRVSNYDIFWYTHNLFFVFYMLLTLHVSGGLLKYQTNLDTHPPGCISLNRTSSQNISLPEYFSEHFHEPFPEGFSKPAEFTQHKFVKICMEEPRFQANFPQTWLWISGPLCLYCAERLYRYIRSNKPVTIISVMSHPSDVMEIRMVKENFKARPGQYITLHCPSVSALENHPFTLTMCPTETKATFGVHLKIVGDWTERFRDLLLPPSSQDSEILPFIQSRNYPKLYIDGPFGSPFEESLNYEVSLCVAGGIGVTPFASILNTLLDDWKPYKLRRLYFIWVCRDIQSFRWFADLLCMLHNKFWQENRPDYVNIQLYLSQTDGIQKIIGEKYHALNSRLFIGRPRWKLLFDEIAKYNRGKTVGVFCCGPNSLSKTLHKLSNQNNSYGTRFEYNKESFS
# [10] = target: NADPH oxidase 5 (Homo sapiens) (UniProt Q96PH1); assay: compounds shifting NOX5 Amplex Red fluorescence – cell-based, HEK293-NOX5, NOX inhibitor project, primary screen (AID 1161); settings: HEK293-NOX5, ionomycin, 45 min, higher = more signal
# Sequence of NADPH oxidase 5 (Homo sapiens) (Q96PH1 whole entry, looked up): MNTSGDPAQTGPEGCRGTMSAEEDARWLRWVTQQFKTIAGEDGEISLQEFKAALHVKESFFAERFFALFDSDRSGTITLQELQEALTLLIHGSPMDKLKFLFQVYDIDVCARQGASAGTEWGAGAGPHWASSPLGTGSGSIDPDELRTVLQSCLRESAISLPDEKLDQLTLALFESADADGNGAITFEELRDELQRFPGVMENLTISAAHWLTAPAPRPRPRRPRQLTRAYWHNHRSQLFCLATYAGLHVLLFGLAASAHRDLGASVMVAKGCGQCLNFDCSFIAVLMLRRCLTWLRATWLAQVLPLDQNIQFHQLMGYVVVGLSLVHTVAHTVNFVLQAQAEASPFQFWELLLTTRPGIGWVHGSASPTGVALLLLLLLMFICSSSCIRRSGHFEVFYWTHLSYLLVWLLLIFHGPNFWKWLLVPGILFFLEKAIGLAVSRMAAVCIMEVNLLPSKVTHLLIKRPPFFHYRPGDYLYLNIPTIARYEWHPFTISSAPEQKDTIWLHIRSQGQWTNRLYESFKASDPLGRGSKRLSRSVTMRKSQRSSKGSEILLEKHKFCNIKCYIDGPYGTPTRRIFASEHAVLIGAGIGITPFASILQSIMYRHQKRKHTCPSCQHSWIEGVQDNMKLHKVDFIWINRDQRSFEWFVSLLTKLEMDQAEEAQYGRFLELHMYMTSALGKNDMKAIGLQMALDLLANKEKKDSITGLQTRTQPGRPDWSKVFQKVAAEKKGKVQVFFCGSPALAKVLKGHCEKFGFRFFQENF
# [11] = compound effects on lung adenocarcinoma cell viability – A549, calcein-AM fluorescence, 48 h, basal, profiling panel (AID 1162); settings: higher = more signal; note: test concentration not given here
# [12] = compound effects on differentiated 3T3-L1 adipocyte viability – cell-based, 3T3-L1 adipocytes, calcein-AM fluorescence, 48 h, basal, profiling panel (AID 1163); settings: 3T3-L1 adipocytes viability, higher = more signal; note: test concentration not given here
# [13] = compound effects on hepatocellular carcinoma cell viability – HepG2, calcein-AM fluorescence, 48 h, basal, profiling panel (AID 1164); settings: higher = more signal; note: test concentration not given here
# [14] = compound effects on multiple myeloma cell viability – MM1S, calcein-AM fluorescence, 48 h, basal, profiling panel (AID 1165); settings: higher = more signal;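 note: viability of MM1S multiple myeloma cells under basal unstimulated conditions; test concentration not given here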
# [15] = calcein-AM signal in unstimulated myeloma cells – cell-based, calcein-AM fluorescence, 48 h, PK04 Diversity Set, profiling panel (AID 1166); settings: RPMI8226 myeloma viability, higher = more signal;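 note: cells grown under basal conditions without added stimulus; test concentration not given here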
# [16] = JC-1 mitochondrial signal, unstimulated HepG2 cells – cell-based, JC-1 fluorescence, 24 h, 100 nL compound, profiling panel (AID 1167); settings: HepG2 mitochondrial potential, higher = more signal; note: test concentration not given here
# [17] = JC-1 mitochondrial signal, unstimulated adipocytes – cell-based, JC-1 fluorescence, 3T3-L1 adipocytes, 24 h, 100 nL compound, profiling panel (AID 1168); settings: JC-1 mitochondrial fluorescence, higher = more signal, called active from +8 up or from −8 down; note: test concentration not given here
# [18] = JC-1 mitochondrial signal, unstimulated myeloma cells – cell-based, JC-1 fluorescence, RPMI8226, 24 h, 100 nL compound, profiling panel (AID 1169); settings: JC-1 mitochondrial potential fluorescence, higher = more signal; note: test concentration not given here
# [19] = JC-1 mitochondrial signal, unstimulated MM1S myeloma – cell-based, JC-1 fluorescence, 24 h, 100 nL compound, profiling panel (AID 1170); settings: MM1S mitochondrial potential, higher = more signal; note: test concentration not given here
# [20] = resazurin metabolic signal in A549 cells – cell-based, resazurin fluorescence, 24 h, PK04 Diversity Set, profiling panel (AID 1171); settings: A549 viability, higher = more signal, called active from +8 up or from −8 down; note: test concentration not given here
SMILES,z-score [1],composite z-score [2],z-score [3],z-score [4],z-score [5],z-score [6],z-score [7],z-score [8],z-score [9],z-score [10],z-score [11],z-score [12],z-score [13],z-score [14],z-score [15],z-score [16],z-score [17],z-score [18],z-score [19],z-score [20]
CCCCC=C[C@@H](NC(=O)c1ccc(C(=O)OC)cc1)c1ccccc1,-1.63 (inactive),0.317,2.85 (inactive),0.589 (inactive),0.63 (inactive),0.569 (inactive),0.12,-1.88 (inactive),-3.48 (inactive),0.0463,-1.19,-0.87,-0.721,-2.31,-2.6,-1.33,-0.346 (inactive),-0.862,-1.38,3.37 (inactive)
CCOC(=O)C[C@H]1[C@H](OC(=O)c2ccc(-c3ccccc3)cc2)[C@@H](NC(=O)Cc2ccc(OC)cc2)c2cc(OCCCO)ccc2N1C(=O)c1ccc2ccccc2n1,-0.667 (inactive),-0.231,2.63 (inactive),0.393 (inactive),-0.619 (inactive),0.653 (inactive),1.3,0.377 (inactive),1.29 (inactive),1.73,-0.315,-0.357,0.143,-0.514,-0.129,0.176,0.824 (inactive),0.0708,-0.625,0.596 (inactive)
CCCCCCc1nc(CCCc2cc3c(c(CCCCCC)n2)[Si](C(C)C)(C(C)C)OC3)cc2c1[Si](C(C)C)(C(C)C)OC2,-0.613 (inactive),0.13,0.611 (inactive),-1.07 (inactive),0.695 (inactive),-1.72 (inactive),0.62,-3.69 (inactive),-1.13 (inactive),-3.41,-2.42,1.78,-1.47,-3.28,-4.35,0.535,0.705 (inactive),-1.1,-0.553,1.75 (inactive)
C=CCOC(=O)[C@@H]1[C@H]2C(=O)O[C@H](c3ccccc3)[C@H](c3ccccc3)N2[C@H](c2ccc(OCCOC(=O)[C@@H]3C[C@@H]4C(=O)NCC(=O)N4[C@@H]3c3cccc(OCCO)c3)cc2)[C@@]12C(=O)Nc1ccc(I)cc12,-0.407 (inactive),0.42,2.11 (inactive),0.636 (inactive),1.64 (inactive),0.572 (inactive),-0.5,1.72 (inactive),1.19 (inactive),1.37,0.0646,0.904,0.646,-0.0922,0.129,-0.941,1.47 (inactive),-0.446,-1.08,0.0716 (inactive)
CCOC(=O)C[C@H]1[C@H](OC(=O)c2ccc(C(=O)c3ccccc3)cc2)[C@@H](NC(=O)C2CCCCC2)c2cc(OCCCO)ccc2N1C(=O)c1ccccc1,-1.01 (inactive),0.315,1.31 (inactive),-0.889 (inactive),-0.562 (inactive),-0.23 (inactive),-0.0118,0.469 (inactive),1.26 (inactive),1.77,-0.195,-0.589,0.431,-1.21,-0.681,1.4,-0.355 (inactive),0.0249,-0.0847,0.352 (inactive)
COC(=O)[C@@]1(Cc2ccccc2)[C@H]2c3cc(C(=O)N4CCCC4)n(Cc4ccc(C)o4)c3C[C@H]2CN1C(=O)c1ccccc1,-1.71 (inactive),0.198,1.63 (inactive),0.547 (inactive),0.278 (inactive),0.52 (inactive),-0.504,-0.254 (inactive),-0.867 (inactive),-1.17,-1.25,0.726,0.252,-1.47,-2.33,1.78,-0.753 (inactive),-1.02,-0.449,-0.646 (inactive)
COC(=O)[C@]1(Cc2ccccc2N=[N+]=[N-])N=C(c2ccc(OCCCO)cc2)O[C@@H]1c1ccccc1N=[N+]=[N-],-1.19 (inactive),-0.236,29.5 (active),27.4 (active),-0.495 (inactive),6.35 (inactive),0.0559,-0.877 (inactive),0.755 (inactive),0.677,-3.83,-0.504,-5.54,-3.59,-3.94,-2.39,-0.708 (inactive),-1.2,-2.8,-2.87 (inactive)
O=C(OCCF)C1=CCC(c2cccc(Cl)c2)O1 (stereo not given),0.562 (inactive),-0.378,16.4 (active),0.0666 (inactive),-0.628 (inactive),-1.21 (inactive),0.543,-0.0482 (inactive),0.842 (inactive),0.382,0.558,-0.0426,0.303,1.17,0.669,0.89,1.15 (inactive),-1.07,-0.157,-0.61 (inactive)
CCCCCCCCCCC(O)C1C=CC2C(=O)N(Cc3ccccc3)C(=O)C2N1n1cnnc1 (stereo not given),-1.55 (inactive),0.918,1.32 (inactive),-0.595 (inactive),1.6 (inactive),-2.48 (inactive),1.19,-2.6 (inactive),-1.1 (inactive),-4.63,-0.509,0.381,-0.324,-0.514,-0.921,0.015,-1.51 (inactive),-0.0408,-0.979,-0.929 (inactive)
